According to PubChem BioAssay (NCI):
About 83,000 compounds went through this panel and 20% of them were active in at least one assay; those are over-represented in the sample as a whole.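 Compound tested at a single concentration for 48 hours in 96-well plates; a percent growth value below 10 was scored as active.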 Calls of active or inactive are those of the source.

tested on: CAKI-1 renal; test: NCI-60 one-dose screen, 48 h (100 = growth as untreated, 0 = no growth, -100 = all killed); conditions: 10 µM unless noted
Procedure: Growth inhibition of the CAKI-1 human tumor cell line is measured as a screen for anti-cancer activity. Cells are grown in 96 well plates and exposed to the test compound for 48 hours. Compounds are tested at a single concentration, which is 10^-5 M for most compounds. The reported endpoint is percent growth (GI% or GIPRCNT), where numbers from 0 - 100% represent growth inhibition, and numbers from -100% - 0 represent cell death. For example, a value of 40 represents 60% growth inhibition. A value of 0 means no net growth occurred over the course of the experiment. A value of -40 indicates 40% of cells at the beginning of the experiment died by the end of the experiment. A value of -100 means all cells are dead at the end of the experiment.
NCI-60 Human Tumor Cell Lines Screen was performed using the standard one-dose NCI protocol, which is described in more detail at https://dtp.cancer.gov/discovery_development/nci-60/default.htm.
Compounds with GIPRCNT values below 10 were considered active. Activity score was based on GIPRCNT using the following formula: […]
Score is 0 for GIPRCNT values of 100 or above, 50 for GIPRCNT values of 0, and 100 for GIPRCNT values of -100.

| SMILES | growth |
| --- | --- |
| CC[C@@H](C)OC(=O)c1nn(C(C)=O)c2ccccc12 | 97.8% (inactive) |
| COc1ccc(/C=c2/c(=O)[nH]c3nc4sc(C)c(C)c4c(=O)n23)cc1 | 74.2% (inactive) |
| O=C(/C=C\c1cccc([N+](=O)[O-])c1)c1ccccc1 | 84.4% (inactive) |
| Cn1c(=O)c2[nH]c(C(O)C(O)C(O)C(O)CO)nc2n(C)c1=O (stereo not given) | 102% (inactive) |
| O=C(CNC1C2CC3CC(C2)CC1C3)Sc1nnc2sc3ccccc3n12 (stereo not given) | 76.4% (inactive) |
| Cc1cc2cc3cc(C)c(N(C)C)cc3[n+](C)c2cc1N(C)C | 47.2% (inactive) |
| COc1cc(/C=C2\CN(C(=O)CCN3CCC(=NO)CC3)C/C(=C\c3cc(OC)c(OC)c(OC)c3)C2=O)cc(OC)c1OC | -77.2% (active) |
| CC1=N/C(=C\c2cccc(Br)c2)C(=O)O1 | 100% (inactive) |
| O=C1C[C@H](N2C(=O)c3ccccc3S2(=O)=O)C2CO[C@@H]1O2 | -80.1% (active) |
| C=C1C(=O)O[C@H]2[C@H]1CC/C(Cn1cc(Cc3c[nH]c4ccccc34)nn1)=C\CC[C@@]1(C)O[C@@H]21 | 31.7% (inactive) |
| CS(=O)(=O)c1c(Nc2ccccc2)n[nH]c1N | 105% (inactive) |
| COc1cc(-c2nc3ccccc3s2)ccc1NC(=O)COc1ccc(Cl)cc1 | 6.38% (active) |
| COc1ccc(CNc2nccnn2)cc1 | 97.8% (inactive) |
| CCC(=O)Oc1ccc(/C(=C(\C)c2ccccc2)c2ccc(OCCN(CC)CC)cc2)cc1 | 100% (inactive) |
| Cn1c(=O)c2c(ncn2CC[N+](C)(C)C)n(C)c1=O | 102% (inactive) |
| c1ccc(CSc2ncnc3nc[nH]c23)nc1 | 57% (inactive) |
| CCN(CC)CC(C)Nc1ccc([N+](=O)[O-])c2sc3ccccc3c(=O)c12 (stereo not given) | 18.1% (inactive) |
| Brc1cccc(-c2cc(-c3ccc4c(c3)OCCO4)[nH]n2)c1 | 25.7% [25 µM] (inactive) |
| N=c1c2ccccc2nc2n1CCCCC2 | 95.1% (inactive) |
| Clc1ccc(-c2nnc(COc3ccccc3Cl)o2)cc1 | 84.3% (inactive) |

| SMILES | growth |
| --- | --- |
| COc1ccc(CCN2CC=Cn3c2nc2ccccc2c3=O)cc1 | 26.9% (inactive) |
| Cc1nn(-c2ccccc2)c2nc(C)n(-c3ccc(Br)cc3)c(=O)c12 | 26.9% (inactive) |
| COc1ccc2nc3cc(Cl)ccc3c(N3CCN(c4ccnc(N5CCOCC5)n4)CC3)c2c1 | 59.7% (inactive) |
| O=C(CN1CCN(c2cc3c(cc2F)c(=O)c(C(=O)O)cn3C2CC2)CC1)Nc1nc(-c2ccccc2)cs1 | 93.8% (inactive) |
| O=C(CN1CCN(c2cc3c(cc2F)c(=O)c(C(=O)O)cn3C2CC2)CC1)Nc1nc(-c2ccc(Cl)cc2)cs1 | 30.4% (inactive) |
| Oc1ccccc1N=Cc1c(O)ccc2ccccc12 | 47.6% (inactive) |
| COc1cc(-c2cnc3nonc3n2)c(OC)c2c1OCO2 | 99.1% (inactive) |
| Nc1cc2nc3ccccc3sc-2cc1=O | 56.3% (inactive) |
| COc1cc2nc3cc([N+](=O)[O-])ccc3c(NCCCNCC(C)(C)O)c2cc1OC | 18.4% (inactive) |
| COc1ccc(/C=N\NC(=O)c2ccncc2)cc1O | 90.4% (inactive) |
| NC(N)=Nc1ccc(S(=O)(=O)O)cc1 | 115% (inactive) |
| O=C1/C(=C/c2ccc(Cl)cc2Cl)CN(S(=O)(=O)c2ccccc2)C/C1=C\c1ccc(Cl)cc1Cl | -66.1% (active) |
| CC(=O)C1=C(O)C=C2Oc3c(C(=O)/C=C/c4cc(C(F)(F)F)cc(C(F)(F)F)c4)c(O)c(C)c(O)c3[C@]2(C)C1=O | 5.35% (active) |
| O=S(=O)(NCCCNc1cc(-c2cn(-c3ccccc3)nc2-c2cccc(O)c2)ccn1)c1ccccc1 | 43.3% (inactive) |
| O=C1Nc2ccc(Br)cc2C12CC(c1ccccc1)=NN2 (stereo not given) | 51.5% (inactive) |
| CCOC(=O)c1cnc2ccc(OC)cc2c1Nc1cccc(S(=O)(=O)NC)c1 | 89.4% (inactive) |
| COc1cc(OC)c(/C=C/c2cc[n+](C)c3ccccc23)c(OC)c1 | 67.1% (inactive) |
| COc1cc(C2CC(=O)c3c(C)nn(-c4nc5ccccc5[nH]4)c3C2)cc(OC)c1OC (stereo not given) | 101% (inactive) |
| C[C@@H]1CC[C@@H]2[C@@H]1[C@H](OC(=O)/C=C/c1ccccc1)[C@]1(C3CCCCC3)C[C@@H](OC(=O)CO)[C@@]2(C)O1 | 16.4% (inactive) |
| CCN(CC)c1ccc(CNc2cc(C)nc3ccc(OC)cc23)cc1 | 21.6% (inactive) |
